Experimental data published in PubChem BioAssay AID1159580 (chemical genetic matrix, 2015).
Values joined by “and” are separate entries in the source; they are usually repeats but may differ in a detail not shown here. Equal entries are not always repeated. Screen size: about 5,500 compounds; about 2,000 (36%) were called active. About 18% were inconclusive and are not listed. Rule as the data show it: active = normalized growth mostly below about 0.91 (no sharp cut-off); inconclusive = no clear call, values can overlap the other calls; inactive = mostly above about 0.92. The list shows a part of the results.

Test: chemical genetic growth profiling, strain panel (AID 1159580);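 also: tested at 20 µM; growth read once vehicle control cultures reached saturation at 30 °C; 1 = growth at the plate median or of vehicle wells; lower values mean less growth of the strain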
Conditions: growth OD

Measured: normalized growth

O=c1[nH]cc(F)c(=O)[nH]1
inactive: S. cerevisiae deletion strains, locus YKL068W, hits give low values 0.995 | S. cerevisiae deletion strains, locus YKL085W, strain MDH1 (second series), hits give low values 0.965 | S. cerevisiae deletion strains, locus YKL085W, strain MDH1, hits give low values 0.965 | S. cerevisiae deletion strains, locus YKR091W, strain srl3, hits give low values 1.01 | S. cerevisiae deletion strains, locus YLR102C, strain apc9, hits give low values 0.943 | S. cerevisiae deletion strains, locus YLR262C, strain YPT6, hits give low values 0.647 | S. cerevisiae deletion strains, locus YLR330W, strain CHS5, hits give low values 0.966 | S. cerevisiae deletion strains, locus YMR078C, strain ctf18, hits give low values 0.994 | S. cerevisiae deletion strains, locus YMR205C, strain PFK2, hits give low values 0.919 | S. cerevisiae deletion strains, locus YMR263W, strain SAP30, hits give low values 0.957 and 1.01 | S. cerevisiae deletion strains, locus YMR307W, strain GAS1, hits give low values 0.901 and 0.99 | S. cerevisiae deletion strains, locus YNL175C, strain NOP13, hits give low values 1.03 | S. cerevisiae deletion strains, locus YNL197C, strain WHI3, hits give low values 1.01 | S. cerevisiae deletion strains, locus YNL224C, strain SQS1, hits give low values 0.929 | S. cerevisiae deletion strains, locus YOR061W, strain CKA2, hits give low values 0.947 | S. cerevisiae deletion strains, locus YOR083W, strain WHI5 (second series), hits give low values 1.03 | S. cerevisiae deletion strains, locus YOR144C, strain elg1, hits give low values 0.999 | S. cerevisiae deletion strains, locus YOR316C, strain cot1, hits give low values 0.958 | S. cerevisiae deletion strains, locus YPL055C, strain LGE1, hits give low values 0.955 | S. cerevisiae deletion strains, locus YPL241C, strain CIN2, hits give low values 1.03 | S. cerevisiae deletion strains, locus YPR119W, strain clb2, hits give low values 1.03 | S. cerevisiae deletion strains, locus YPR141C, strain kar3, hits give low values 1.03 | S. cerevisiae deletion strains, locus YPR163C, strain tif3, hits give low values 0.981
active: S. cerevisiae deletion strains, locus YKL009W, strain mrt4, hits give low values 0.862 | S. cerevisiae deletion strains, locus YKL160W, strain elf1, hits give low values 0.671 | S. cerevisiae deletion strains, locus YKL190W, strain CNB1, hits give low values 0.858 | S. cerevisiae deletion strains, locus YKR001C, strain vps1, hits give low values 0.471 | S. cerevisiae deletion strains, locus YKR026C, strain gcn3, hits give low values 0.83 | S. cerevisiae deletion strains, locus YLL001W, strain dnm1, hits give low values 0.456 | S. cerevisiae deletion strains, locus YLL026W, hits give low values 0.588 | S. cerevisiae deletion strains, locus YLL041C, strain sdh2, hits give low values 0.849 | S. cerevisiae deletion strains, locus YLR027C, strain aat2, hits give low values 0.537 | S. cerevisiae deletion strains, locus YLR039C, strain RIC1, hits give low values 0.601 | S. cerevisiae deletion strains, locus YLR058C, strain SHM2, hits give low values 0.746 | S. cerevisiae deletion strains, locus YLR113W, strain HOG1, hits give low values 0.772 | S. cerevisiae deletion strains, locus YLR221C, strain rsa3, hits give low values 0.411 | S. cerevisiae deletion strains, locus YLR258W, strain gsy2, hits give low values 0.542 | S. cerevisiae deletion strains, locus YLR262C, strain YPT6 (second series), hits give low values 0.63 | S. cerevisiae deletion strains, locus YLR268W, strain sec22, hits give low values 0.726 | S. cerevisiae deletion strains, locus YLR320W, strain mms22, hits give low values 0.509 | S. cerevisiae deletion strains, locus YLR342W, strain FKS1 (second series), hits give low values 0.743 | S. cerevisiae deletion strains, locus YLR342W, strain FKS1, hits give low values 0.807 | S. cerevisiae deletion strains, locus YLR357W, strain rsc2, hits give low values 0.775 | S. cerevisiae deletion strains, locus YLR370C, strain arc18, hits give low values 0.562 | S. cerevisiae deletion strains, locus YLR371W, strain rom2, hits give low values 0.867 | S. cerevisiae deletion strains, locus YLR384C, strain iki3, hits give low values 0.809 | S. cerevisiae deletion strains, locus YLR418C, strain cdc73, hits give low values 0.819 | S. cerevisiae deletion strains, locus YML016C, strain PPZ1, hits give low values 0.864 | S. cerevisiae deletion strains, locus YML032C, strain rad52, hits give low values 0.642 | S. cerevisiae deletion strains, locus YML120C, strain ndi1, hits give low values 0.464 | S. cerevisiae deletion strains, locus YML124C, strain tub3, hits give low values 0.914 | S. cerevisiae deletion strains, locus YMR058W, strain fet3, hits give low values 0.562 | S. cerevisiae deletion strains, locus YMR125W, strain sto1, hits give low values 1.12 [resistant] | S. cerevisiae deletion strains, locus YMR129W, hits give low values 0.701 | S. cerevisiae deletion strains, locus YMR223W, strain ubp8, hits give low values 0.613 | S. cerevisiae deletion strains, locus YMR231W, strain pep5, hits give low values 0.793 | S. cerevisiae deletion strains, locus YNL067W, strain RPL9B, hits give low values 0.84 | S. cerevisiae deletion strains, locus YNL071W, strain lat1, hits give low values 0.698 | S. cerevisiae deletion strains, locus YNL128W, strain TEP1, hits give low values 0.784 | S. cerevisiae deletion strains, locus YNL183C, strain NPR1, hits give low values 0.611 | S. cerevisiae deletion strains, locus YNL209W, strain ssb2, hits give low values 0.647 | S. cerevisiae deletion strains, locus YNL233W, strain BNI4, hits give low values 0.843 | S. cerevisiae deletion strains, locus YNL248C, strain rpa49, hits give low values 0.346 | S. cerevisiae deletion strains, locus YNL250W, strain rad50, hits give low values 0.848 | S. cerevisiae deletion strains, locus YNL271C, strain bni1, hits give low values 0.811 | S. cerevisiae deletion strains, locus YNL298W, strain CLA4, hits give low values 0.905 | S. cerevisiae deletion strains, locus YNL307C, strain MCK1, hits give low values 0.756 | S. cerevisiae deletion strains, locus YNL322C, strain KRE1 (second series), hits give low values 0.65 | S. cerevisiae deletion strains, locus YNR049C, strain mso1, hits give low values 0.647 | S. cerevisiae deletion strains, locus YNR052C, strain pop2, hits give low values 0.909 | S. cerevisiae deletion strains, locus YOL012C, strain htz1 2.56 [resistant] | S. cerevisiae deletion strains, locus YOL147C, strain pex11, hits give low values 0.796 | S. cerevisiae deletion strains, locus YOR001W, strain rrp6, hits give low values 0.193 | S. cerevisiae deletion strains, locus YOR069W, strain VPS5, hits give low values 0.858 | S. cerevisiae deletion strains, locus YOR070C, strain gyp1, hits give low values 0.622 | S. cerevisiae deletion strains, locus YOR080W, strain dia2, hits give low values 0.809 | S. cerevisiae deletion strains, locus YOR083W, strain WHI5, hits give low values 0.686 | S. cerevisiae deletion strains, locus YOR106W, strain vam3, hits give low values 0.394 | S. cerevisiae deletion strains, locus YOR136W, strain idh2, hits give low values 0.902 | S. cerevisiae deletion strains, locus YOR184W, strain ser1, hits give low values 0.561 | S. cerevisiae deletion strains, locus YOR231W, strain MKK1, hits give low values 0.549 | S. cerevisiae deletion strains, locus YOR265W, strain rbl2, hits give low values 0.654 | S. cerevisiae deletion strains, locus YOR270C, strain vph1, hits give low values 0.397 | S. cerevisiae deletion strains, locus YOR290C, strain snf2, hits give low values 0.415 | S. cerevisiae deletion strains, locus YPL051W, strain arl3, hits give low values 0.598 | S. cerevisiae deletion strains, locus YPL078C, strain atp4, hits give low values 0.482 | S. cerevisiae deletion strains, locus YPL106C, strain sse1, hits give low values 0.709 | S. cerevisiae deletion strains, locus YPL240C, strain hsp82, hits give low values 0.671 | S. cerevisiae deletion strains, locus YPL256C, strain CLN2, hits give low values 0.714 | S. cerevisiae deletion strains, locus YPR167C, strain met16, hits give low values 0.831 | S. cerevisiae deletion strains, strain wtn01, hits give low values 0.635 | S. cerevisiae strains, strain wild type, hits give low values 0.776
